Data taken from PubChem BioAssay (EPA / NIEHS).
Results filed as inconclusive are left out. Active and inactive are the calls of the source. Rule for the calls: active = hit-call score of the fitted dose curve at least 0.9, where 1 is the maximum; inconclusive = response in the unintended direction; inactive = score below 0.9.

system: not listed separately; assay: NVS_IC_rCaBTZCHL: NovaScreen (NVS) Ion Channel Assay for Calcium Channel, Type L, Benzothiazepine Site (CaBTZCHL) (AID 2283337)
Summary of the method: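 Test chemicals were added to rat cortical membranes and incubated 1.5 h with a tritiated or iodinated radioligand for the benzothiazepine site. Bound ligand was separated by filtration and counted. Actives from the 25 uM duplicate screen were retested in concentration series.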

**Q.** Which AC50 does the source give for `CCCN(CC)CC1COC2(CCC(C(C)(C)C)CC2)O1` (stereo not given) here?
**A.** Its AC50 is 9.84 µM (active).

**Q.** With `CCCCC(O)(Cn1cncn1)c1ccc(Cl)cc1Cl` (stereo not given) as the compound, how does the outcome read?
**A.** The outcome was “inactive”.

**Q.** For `Cn1c(-c2ccccc2)cc(-c2ccccc2)[n+]1C`, which AC50 is on record?
**A.** Its AC50 is 33.3 µM (active).

**Q.** Which outcome does the source give for `CCCCC(C#N)(Cn1cncn1)c1ccc(Cl)cc1` (stereo not given) here?
**A.** The outcome was “inactive”.

system: guinea pig Histamine Receptor (H2), gene 100729734; assay: NVS_GPCR_gH2: NovaScreen (NVS) G Protein-Coupled Receptor Assay for guinea pig Histamine Receptor (H2) (AID 2283342)
Summary of the method: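 Guinea pig striatal membrane preparation with specific radioligand; bound counts measured by filtration and scintillation 1 h post-dosing, DMSO as baseline. Chemicals passing a 25 uM duplicate screen were titrated to a 50 uM maximum.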

**Q.** With `CC(C)(C)C(=O)C(Oc1ccc(Cl)cc1)n1cncn1` (stereo not given) as the compound, how does the outcome read?
**A.** Its outcome is “inactive”.

**Q.** Which AC50 does the source give for `CCCN(CC)CC1COC2(CCC(C(C)(C)C)CC2)O1` (stereo not given) here?
**A.** Its AC50 is 9.65 µM (active).

**Q.** Which outcome does the source give for `CSC(=O)c1c(C(F)F)nc(C(F)(F)F)c(C(=O)SC)c1CC(C)C` here?
**A.** Its outcome is “inactive”.

**Q.** Which outcome does the source give for `Cn1c(-c2ccccc2)cc(-c2ccccc2)[n+]1C` here?
**A.** Its outcome is “inactive”.

**Q.** With `CCNP(=S)(OC)O/C(C)=C/C(=O)OC(C)C` (stereo not given) as the compound, how does the AC50 read?
**A.** The AC50 was 16.1 µM (active).

**Q.** Which AC50 does the source give for `CCCCC(C#N)(Cn1cncn1)c1ccc(Cl)cc1` (stereo not given) here?
**A.** Its AC50 is 29.7 µM (active).
